Bioassay records deposited in PubChem BioAssay by National Center for Advancing Translational Sciences (NCATS).
A selection: hits, their analogues and other compounds. The true share with any hit is near 21%.
Cycloheximide cs: counter-screen hit for Shiga toxin inhibitors, cycloheximide; max response, %; hit rate 12% among 300,000; cell reporter, cycloheximide protein synthesis inhibition counterscreen; in the data active = max response mostly above about 13%, no sharp cut-off; inactive = mostly below about 14%; note: read at 38.3 µM for the half of the compounds with a filed dose; 0% is about no effect
Pf growth 48h: inhibits P. falciparum growth in the first generation, 48 h; Potency, µM (titrated, usually from 28.7 µM), without a hit: at the highest dose activity change, negative = inhibition, actives largely listed as inhibitors; P. falciparum luciferase growth in erythrocytes, 48 h; hit rate 5.9% among 310,000; note: potency is the fitted concentration of half-maximal effect; % is set by controls: 0 for no effect and ±100 for the full control effect
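Here the parasites carry a stable luciferase gene and grow inside erythrocytes in Albumax-based RPMI medium with compound for one erythrocytic cycle. Activity is scored as loss of luminescent signal.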
HCMV antiviral: blocks human cytomegalovirus replication; HFF cells, HCMV-luciferase reporter, 72 h; stronger effect = lower value; hit rate 4.5% among 410,000; activity change, negative = inhibition, % at 57.5 µM; in the data active = activity change below about -60%; inconclusive = no clear call, values can overlap the other calls; inactive = above about -39%; note: % is set by controls: 0 for no effect and ±100 for the full control effect
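Compounds were evaluated in HFFs infected with an HCMV luciferase reporter virus (MOI 1 PFU/cell). Luciferase in lysates collected 72 h post infection served as the replication measure.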
Pf growth 96h: P. falciparum growth inhibition at 96 hours; hit rate 6.9% among 320,000; P. falciparum luciferase reporter growth, 96 h; Potency, µM (series often up to 28.7 µM), inactives show top-dose activity change, negative = inhibition, hits mostly inhibitors; AID 504834; note: potency is the fitted concentration of half-maximal effect; % is set by controls: 0 for no effect and ±100 for the full control effect
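Cell-based qHTS: luciferase-tagged P. falciparum in erythrocytes (2% hematocrit, 0.05% parasitemia final) incubated with compounds for 96 hours, 37 C, 5% CO2; luciferase detection reagent then added and luminescence measured.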
Shiga toxin inh: inhibitors of Shiga toxin in Vero cells. Vero cells, Shiga toxin protein synthesis inhibition reporter. inhibition, % at 38.7 µM. hit rate 9.2% among 290,000. AID 2315; in the data active = inhibition mostly above about 28%, no sharp cut-off; inactive = mostly below about 43%; note: 0% is about no effect
HCV inhibitor: inhibitors of hepatitis C virus infection; Potency, µM (series often up to 41.8 µM), for the others: top-dose activity change, negative = inhibition, actives largely listed as inhibitors; Huh7.5.1 HCVcc-Cre infection, luciferase reporter, 44 h; AID 651820; hit rate 3.4% among 340,000; note: potency is the fitted concentration of half-maximal effect; % is set by controls: 0 for no effect and ±100 for the full control effect
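HCVcc-Cre virus at an moi near 0.5 was added right after compound to cells cultured 4 h from seeding (1,000 cells/well). Luciferase activity was determined 44 h later, 15 min after substrate addition at RT.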
An asterisk follows results filed as active; ? = inconclusive; · = no result shown; [ ] = remark or other dose. Unless noted, calls come from the whole dose curve; as a rule, active = well fitted inhibition curve with a large enough effect; inconclusive = small, poorly fitted or top-dose-only effect, or another doubt; inactive = no such curve, though single readings can be large or run the other way.

SMILES | Cycloheximide cs | Pf growth 48h | HCMV antiviral | Pf growth 96h | Shiga toxin inh | HCV inhibitor
Cc1c(O)c(CN2CCCCC2)cc2c1oc(=O)c1ccccc12 | -0.9 | 0.329µM* | -3.9 | 0.465µM* | 23.9 | -7.5%
COC(=O)[C@@H]1C[C@H]2CC[C@H](O)C[C@H]2N1Cc1ccccc1OS(=O)(=O)c1ccc(C)cc1 | -1.3 | 10.4µM* | -17.4 | ? | 5.3 | -29.6%
NC(=O)CSc1nnc(-c2ccco2)n1-c1ccc(F)cc1 | · | · | -0.7 | · | · | ·
Cc1ccc(-n2ncc(C(=O)NCCN3CCc4ccccc4C3)c2C2CCNCC2)cc1C | · | · | -24.2 | · | · | ·
O=C(O)c1ccccc1-c1c2cc(Br)c(=O)cc-2oc2[c]([Hg])c(O)c(Br)cc12 | · | ? | · | 6.42µM* | · | ·
COC(=O)Cn1nnc(N2CCOCC2)n1 | 40.0* | 24.1% | 48.6 | -7.7% | -9.0 | 5.2%
COc1ccc(Nc2oc(COc3ccccc3F)nc2C#N)cc1 | -0.5 | · | ? | ? | 39.5 | -2.2%
C=CCCC1CN(Cc2ccc(OC)cc2)S(=O)(=O)c2c(cccc2Sc2ccc(OC)c(OC)c2)O1 (stereo unspecified) | · | · | -3.5 | · | · | ·
CCC(=O)N1CCc2cc(Br)cc(S(=O)(=O)Nc3ccccc3C(=O)OC)c21 | · | · | 5.6 | · | · | ·
O=C(c1ccc2nc(Cc3cccc(Cl)c3)oc2c1)N1CCC[C@H]1CO | 17.3 | -1.5% | 13.1 | -25.5% | 9.7 | 16.8%
O=C(CSc1nc(O)cc(=O)n1-c1ccccc1)NC1CCCCC1 | 2.7 | 2.62µM* | 23.8 | · | 26.8 | 3.5%
O=C(O)c1ccccc1C(=O)Nc1ccccc1NC(=O)c1ccccc1C(=O)O | · | · | 128.3 | · | · | 19.1%
CCOc1cc(/C=C2/C(=O)ON=C2C)ccc1OCc1ccc(F)cc1 | -0.5 | 41.4% | -97.0* | 68.2% | -17.3 | ?
CC(=O)Oc1[nH]c(=O)c2cccc3c2c1CCC3 | · | · | 67.1 | · | · | ·
CN1CC[C@]2(CCN3CCc4c(oc5ccccc45)[C@@H]3C2)N(C)C1=O | · | ? | ? | -3.6% | · | ?
CCCSc1nc(-c2ccccc2)[nH]c1S(=O)(=O)c1ccc(C)cc1 | · | · | -16.7 | · | · | ·
NC(c1csc(Nc2cc(Oc3ccccc3)ncn2)n1)c1ccccc1Cl (stereo unspecified) | · | · | 6.6 | · | · | ·
Cn1ncc(Br)c1C(=O)N/N=C/c1cccc(OC2CSC2)c1 | 4.0 | -7.9% | -13.9 | -47.4% | 26.5* | -12.1%
C=CCN(C(=O)c1oc2c(Cl)cc(C)cc2c1C)C1CCS(=O)(=O)C1 (stereo unspecified) | 59.7* | 12.5% | 63.8 | -11.7% | 60.0* | ?
Cc1ccc(C2=N/C(=C\c3ccc(F)cc3)C(=O)N2)cc1 | · | -3.4% | 0.0 | -23.2% | · | -5.6%
COc1ccccc1Cn1c(SCC(=O)C(C)(C)C)nc2cc(C(=O)N3CCC4(CC3)OCCO4)ccc2c1=O | 6.1 | 5.86µM* | · | ? | -1.4 | ·
COc1cccc(C(=O)O/N=C(\N)c2ccc([N+](=O)[O-])cc2)c1 | 32.7* | 46.7% | 52.5 | 38.8% | 76.2* | 12.1%
O=C(c1cccc(Br)c1)c1cn(-c2ccccc2)nc1C(=O)c1ccccc1 | 4.8 | 4.65µM* | -25.6 | ? | 28.9 | ?
O=C1C(C=NCCCN2CCCC2=O)=C(O)c2ccccc21 | 40.4* | 143.4% | 95.4 | 13.1µM* | 102.2* | -4.9%
CCC1CCCCN1C(=O)c1ccc2nc(Cc3ccc(OC)cc3)oc2c1 (stereo unspecified) | 35.5* | ? | 19.8 | 17.2% | 77.5* | -4.9%
Cn1c2ccccc2c(=O)c2cc(C#Cc3ccccn3)ccc21 | 23.0* | 144.0% | 32.4 | ? | 10.7 | 0.4%
CN(CC(=O)Nc1cccc(S(=O)(=O)N2CCCC2)c1)CC(=O)Nc1ccc(Cl)c(C(F)(F)F)c1 | · | 14.7µM* | -64.4* | ? | · | 17.8µM*
COc1cc(OC)cc(C(=O)N[C@H](C(=O)Nc2nc3c(s2)CCCC3)C(C)C)c1 | 13.0 | ? | ? | ? | 27.5 | ?
COc1ccc(-c2nnc(-c3ccc(N)cc3)o2)cc1 | 43.9* | 24.6% | 74.4 | · | 61.9* | -2.1%
O=[N+]([O-])c1cccc(N/N=C/c2cccc(O)c2O)c1 | 39.8* | ? | 28.2 | 0.9%[5.75 µM] | 85.3* | ?
